Compound activity: PubChem BioAssay, National Center for Advancing Translational Sciences (NCATS)
AMA1-RON2 inh: qHTS for Inhibitors of AMA1-RON; Towards Development of Antimalarial Drug Lead: Primary Screen; Plasmodium falciparum AMA1 (3D7) - RON2 peptide interaction; AlphaScreen AMA1-biotinylated RON2 peptide binding; Potency, µM (series often up to 58.2 µM), hits mostly inhibitors; 360,000 compounds, 0.2% hits; further: nearly all actives have a fitted effect of over 45% in size
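AMA1 (3D7) with his tag at 25 nM final met compounds first, then biotinylated RON2 peptide at 25 nM; detection used donor plus acceptor beads, 10 µg/mL apiece, read by AlphaScreen after 30 min at room temperature.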
AmpC inh no detg: qHTS Inhibitors of AmpC Beta-Lactamase (assay without detergent). AID 485341, 2010. AmpC nitrocefin hydrolysis, absorbance 480 nm, 0.0001% Triton. Potency, µM (doses to about 57.1 µM), actives largely listed as inhibitors. 330,000 compounds, 0.52% hits. P00811; further: nearly all actives have a fitted effect of over 20% in size
Target sequence (P00811 whole entry, looked up): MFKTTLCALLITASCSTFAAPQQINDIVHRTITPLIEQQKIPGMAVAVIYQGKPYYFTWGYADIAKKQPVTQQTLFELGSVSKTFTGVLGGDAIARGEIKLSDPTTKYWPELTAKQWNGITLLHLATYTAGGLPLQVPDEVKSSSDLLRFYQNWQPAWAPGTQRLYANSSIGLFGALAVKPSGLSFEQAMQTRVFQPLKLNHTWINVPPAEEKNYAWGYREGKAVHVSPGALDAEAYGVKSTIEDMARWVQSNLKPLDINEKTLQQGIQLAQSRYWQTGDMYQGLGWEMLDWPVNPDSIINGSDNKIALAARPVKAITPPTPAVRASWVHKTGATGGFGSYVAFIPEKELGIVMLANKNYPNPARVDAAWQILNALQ
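AmpC (5.3 nM in the dispensed reagent) in 20 mM phosphate pH 7.0 with 0.01% (detergent screen) or 0.0001% Triton X-100 was preincubated with compounds for 15 min at room temperature. Nitrocefin was then added from an 800 uM solution, and hydrolysis was followed at 480 nm.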
Pf growth 96h: Primary qHTS for delayed death inhibitors of the malarial parasite plastid, 96 hour incubation. P. falciparum luciferase reporter growth, 96 h. Potency, µM (doses to about 28.7 µM), hits mostly inhibitors. 320,000 compounds, 6.9% hits. AID 504834, 2011
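Readout is luminescence from an integrated firefly luciferase in P. falciparum. Red cells, 2% hematocrit and 0.05% parasitemia final, were cultured with compound through two parasite generations (96 hours) at 37 C, 5% CO2.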
Pf growth 48h: Primary qHTS for delayed death inhibitors of the malarial parasite plastid, 48 hour incubation | P. falciparum luciferase growth in erythrocytes, 48 h | Potency, µM (highest dose often 28.7 µM), hits mostly inhibitors | 310,000 compounds, 5.9% hits | AID 504832, 2011
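Erythrocytes infected with P. falciparum carrying an integrated firefly luciferase reporter (2% hematocrit, 0.1% parasitemia final) were exposed to compounds in RPMI 1640 with 0.5% Albumax at 37 C, 5% CO2. Growth inhibition was scored as reduced luminescence.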
AmpC inh detg: qHTS Inhibitors of AmpC Beta-Lactamase (assay with detergent); P00811; AID 485294, 2010; 370,000 compounds, 0.041% hits; Potency, µM (highest dose often 114 µM), hits mostly inhibitors; AmpC hydrolysis of nitrocefin, absorbance 480 nm, 0.01% Triton; further: nearly all actives have a fitted effect of over 25% in size
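20 mM phosphate pH 7.0 + 0.01% (detergent screen) or 0.0001% Triton X-100; 5.3 nM AmpC reagent; cpd preinc 15 min RT; nitrocefin (800 uM stock) to start; A480 q20 s × 4 min; Activity was normalised to no-enzyme and no-compound control wells.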
HCV inh: qHTS Assay for Inhibitors of Hepatitis C Virus (HCV) | Huh7.5.1 HCVcc-Cre infection, luciferase reporter, 44 h | Potency, µM (series often up to 41.8 µM), usual class: inhibitors | 340,000 compounds, 3.4% hits | AID 651820, 2012
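Infectious HCVcc-Cre (~0.5 moi) was added to cells just after compound, with cells seeded 4 h earlier at 1,000 per well. Luciferase activity after 44 h culture reported infection; substrate was incubated 15 min at room temperature before reading.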
A number is an active result; n = inactive; u = inconclusive; x = not tested or not shown; [ ] = remark or other dose. Only some compounds are listed: those with a hit (about 11% of all), similar ones and a draw of the others. The call rests on the fitted dose curve; in most records, active means well fitted curve in the direction sought with a large enough effect; inconclusive means small, poorly fitted or top-dose-only effect, or another doubt; inactive means no such curve, though single readings can be large; an effect the other way counts as inactive or inconclusive.

SMILES | AMA1-RON2 inh | AmpC inh no detg | Pf growth 96h | Pf growth 48h | AmpC inh detg | HCV inh
Cn1c(=O)n(C)c2cc(N3CCOCC3)c(NS(=O)(=O)c3cccc(C#N)c3)cc21 | x | x | x | x | n | x
CN1C[C@@H]2C(c3ccc(C(F)(F)F)cc3)C3(c4cccnc4)CC2(C3)[C@H]1c1ccccc1 (stereo partly drawn) | u | n | 2.94µM | 2.33µM | n | n
Cc1c(CCCN)c2ccccc2n1Cc1ccccc1 | n | n | u | u | n | 11µM
O=[N+]([O-])c1cccc(COc2ccc(CN3CCCCC3)cc2)c1 | n | x | x | x | x | n
Cc1cc(C(F)(F)F)nc(Nc2nc(C)c3ccccc3n2)n1 | n | n | x | n | n | n
COc1ccccc1C(CCNCc1ccc(N(C)C)cc1)c1ccc(OC(C)C)cc1 (stereo not drawn) | 8.9µM | n | 13µM | 8.3µM | n | u
C=CCOC(=O)C1=C(C)NC(=O)NC1c1cn(-c2ccccc2)nc1-c1cccs1 (stereo not drawn) | n | n | u | 14.7µM | u | u
CNC[C@@H](CC1CCCCC1)NC[C@H](CC(C)C)NCCc1cccc(C(F)(F)F)c1 | n | n | 1.85µM | u | n | u
COc1ccc(N(C(=O)c2snc(C(N)=O)c2N)C(C(=O)NCC2CCCO2)c2ccc(C)o2)cc1OC (stereo not drawn) | n | n | n | 8.28µM | n | u
COc1cccc(NC(=O)Nc2cccn(Cc3ccc(C)cc3)c2=O)c1 | n | n | n | u | n | 11µM
CC(C)c1ccc(C2Sc3ccccc3NC3=C2C(=O)c2ccccc23)cc1 (stereo not drawn) | x | x | x | x | n | x
COCCNC(=O)C1CCCN(S(=O)(=O)c2ccc3c(ccn3C)c2)C1 (stereo not drawn) | x | x | x | x | n | x
COc1ccc(N2CCN(C(=O)c3ccc(CNS(=O)(=O)c4cccc(OC)c4)cc3)CC2)cc1 | n | n | n | n | n | 3.55µM
CC(=O)N1CCN(CC(=O)c2ccc(Br)cc2)CC1 | n | n | n | n | n | n
CCCCc1ccc(NC(=O)Cn2cnc3c2c(=O)n(C)c(=O)n3C)cc1 | x | x | x | x | n | x
CCN(CCn1cccn1)Cc1cn[nH]c1-c1cccc2ccccc12 | n | n | n | n | n | n
COc1ccc(C)cc1NC(=O)C(=O)c1cn(CC(=O)N2CCCC2)c2ccccc12 | n | n | 8.28µM | u | u | x
CCOc1ccccc1CNC(=O)CCCN1C(=O)CCn2nc(-c3cccn3C)cc21 | x | x | x | x | n | x
Nc1c(N(CCC2=CCCCC2)C(=O)Cc2ccc(F)cc2)c(=O)[nH]c(=O)n1Cc1ccccc1 | n | n | u | 9.3µM | n | u
CCOc1ccccc1C1c2[nH]c3ccccc3c2C[C@H]2C(=O)N(C3CC3)CC(=O)N12 (stereo partly drawn) | n | n | 9.3µM | u | n | n
CC(C)[C@@H](CSc1ccccc1)N1CCN(Cc2ccccc2)CCC1=O | n | n | n | 14.7µM | n | n
CCOCCCNC(=O)C(c1ccc(OC)cc1)N(Cc1cccs1)C(=O)c1ccc(NC(C)=O)cc1 (stereo not drawn) | x | x | x | x | n | x
CC(C)N1CCC2(CC1)N=C(c1ccc3c(c1)OCO3)CC(c1cc(Cl)ccc1O)N2 (stereo not drawn) | n | 18µM | u | u | n | u
CCCN1C(=O)SC(CC(=O)Nc2ccc(C)cc2)C1=O (stereo not drawn) | n | n | u | n | n | n
CCOC(=O)C1CCN(C2=C(NS(=O)(=O)c3ccc(Br)cc3)C(=O)c3ccccc3C2=O)CC1 | 12.6µM | n | u | u | n | n
SMILES | AMA1-RON2 inh | AmpC inh no detg | Pf growth 96h | Pf growth 48h | AmpC inh detg | HCV inh
O=C(/C=C/c1ccccc1)NCCN1CCOCC1 | n | n | n | n | n | n
Cc1ccc(-c2nnn(CC(=O)N(c3ccccc3)C(C(=O)NCC3CCCO3)c3ccc(Cl)cc3)n2)cc1 (stereo not drawn) | n | n | 8.28µM | u | u | n
Cc1cc(C)n(-c2ccc(NC(=O)C3CCCCN3C(=O)c3ccoc3)cc2)n1 (stereo not drawn) | n | n | 9.3µM | n | n | n
COc1ccc(-c2cc(C(F)(F)F)nc(SCC(=O)N3CCCCC3)n2)cc1OC | x | x | x | x | n | x
O=C(Nc1ccc(OCc2cc(=O)n3c4c(sc3n2)CCCC4)cc1)c1ccc(F)cc1 | x | x | x | x | n | x
CC1CC(C)CN(c2ccc(C(=O)NCc3ccc4c(c3)OCO4)cc2[N+](=O)[O-])C1 (stereo not drawn) | u | 3.2µM | n | n | n | u
CCOC(=O)C1(CC2CC2)CCN(Cc2cnc(N(C)C)s2)CC1 | n | n | n | n | n | n
CCOC(=O)C1CCN(c2c(C(=O)c3ccc(OC)cc3)cnc3ccccc23)CC1 | x | x | x | x | n | x
CCc1ccc(NC(=O)N(Cc2c[nH]c3ccccc23)C2CCCCC2)cc1 | x | x | x | x | n | x
CCCCNC(=O)CS(=O)Cc1nc(-c2ccc(C)cc2)oc1C (stereo not drawn) | n | n | n | x | u | n
O=C(COc1ccc(F)cc1)NCc1ccc2c(c1)CCN2C(=O)c1ccccc1 | x | x | x | x | n | x
CCCOc1ccc(CNC(=O)CCCN2C(=O)CSc3c2c(C)nn3-c2ccccc2)cc1 | x | x | x | x | n | x
O=C(NCc1ccco1)c1ccc(Cn2c(=O)c3sccc3n(Cc3cccc(F)c3)c2=O)cc1 | n | n | 2.6µM | x | u | u
CC(C)(C)OC(=O)N1CCC(c2c(C(=O)NCCN3CCCC3)cnn2-c2ccc(Cl)cc2)CC1 | x | x | x | x | n | x
Cc1ccc2oc(-c3cccc(NC(=O)/C=C/c4cccc([N+](=O)[O-])c4)c3C)nc2c1 | n[2.32 µM] | n | 2.3µM | u | u | n[0.335 µM]
CCOC(=O)c1cccc(NC(=O)c2cc(C)nc3c2c(C)nn3-c2ccc(C)cc2)c1 | x | x | x | x | n | x
COc1ccccc1N1CCN(C(=O)c2ccc3c(c2)N(Cc2cc(C)ccc2C)C(=O)c2ccccc2S3(=O)=O)CC1 | x | x | x | x | n | x
CCCCCOc1ccc(C(=O)CCN2CCOCC2)cc1 | n | n | 2.33µM | u | n | n
